From PubChem BioAssay AID1159580 (chemical genetic matrix, 2015)
In all, about 5,500 compounds went through this assay and about 2,000 (36%) were called active. Not shown: some 18% with an inconclusive outcome. No stated cut-off is given here; in the data, active means normalized growth mostly below about 0.91 (no sharp cut-off); inconclusive means no clear call, values can overlap the other calls; inactive means mostly above about 0.92. The list shows a part of the results.

Assay: chemical genetic growth profiling, strain panel (AID 1159580);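 further: tested at 20 µM; growth read once vehicle control cultures reached saturation at 30 °C; 1 = growth at the plate median or of vehicle wells; lower values mean less growth of the strain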
Settings: growth OD
[1] = S. cerevisiae deletion strains, locus YAL040C, strain CLN3, active compounds read low
[2] = S. cerevisiae deletion strains, locus YER002W, strain NOP16, active compounds read low
[3] = S. cerevisiae deletion strains, locus YJR075W, strain HOC1, active compounds read low
[4] = S. cerevisiae deletion strains, locus YNL153C, strain GIM3, active compounds read low
[5] = S. cerevisiae deletion strains, locus YNL175C, strain NOP13, active compounds read low
[6] = S. cerevisiae deletion strains, locus YNL197C, strain WHI3, active compounds read low
[7] = S. cerevisiae deletion strains, locus YNL224C, strain SQS1, active compounds read low
[8] = S. cerevisiae deletion strains, locus YOR083W, strain WHI5 (second series), active compounds read low
[9] = S. cerevisiae deletion strains, locus YPL055C, strain LGE1, active compounds read low
[10] = S. cerevisiae deletion strains, locus YPL241C, strain CIN2, active compounds read low
[11] = S. cerevisiae deletion strains, locus YDL101C, strain DUN1, active compounds read low
[12] = S. cerevisiae deletion strains, locus YDR150W, strain NUM1, active compounds read low
[13] = S. cerevisiae deletion strains, locus YHR030C, strain SLT2, active compounds read low

Measured: normalized growth

COc1ccc2[nH]c3c(c2c1)CCNC3
inactive: [1] 0.974 | [2] 1.02 | S. cerevisiae deletion strains, locus YGR229C, strain SMI1, active compounds read low 1.05 | [3] 1.01 | S. cerevisiae deletion strains, locus YNL128W, strain TEP1, active compounds read low 0.996 | [4] 0.983 | [5] 0.985 | [6] 0.983 | [7] 1.01 | [8] 0.996 | [9] 1 | [10] 0.981

Cc1ccc2[nH]c3c(c2c1)CCCC3
active: S. cerevisiae deletion strains, locus YAL013W, strain DEP1, active compounds read low 0.853 | S. cerevisiae deletion strains, locus YBR229C, strain ROT2, active compounds read low 0.544 | [11] 0.778 | S. cerevisiae deletion strains, locus YEL061C, strain CIN8, active compounds read low 0.738 | S. cerevisiae deletion strains, locus YGR078C, strain PAC10, active compounds read low 0.781 | [13] 0.377 | S. cerevisiae deletion strains, locus YHR087W, strain rtc3, active compounds read low 0.762 | S. cerevisiae deletion strains, locus YJR043C, strain POL32, active compounds read low 0.869 | [3] 0.636 | S. cerevisiae deletion strains, locus YLR039C, strain RIC1, active compounds read low 0.259 | S. cerevisiae deletion strains, locus YLR058C, strain SHM2 (second series), active compounds read low 0.867 | S. cerevisiae deletion strains, locus YLR085C, strain ARP6, active compounds read low 0.696 | S. cerevisiae deletion strains, locus YLR262C, strain YPT6, active compounds read low 0.224 | S. cerevisiae deletion strains, locus YML094W, strain GIM5, active compounds read low 0.664 | S. cerevisiae deletion strains, locus YMR219W, strain ESC1, active compounds read low 0.828 | S. cerevisiae deletion strains, locus YMR263W, strain SAP30, active compounds read low 0.867 | [4] 0.807 | S. cerevisiae deletion strains, locus YNL298W, strain CLA4 (second series), active compounds read low 0.578 | S. cerevisiae deletion strains, locus YNR030W, strain Alg12, active compounds read low 0.669 | [9] 0.822 | [10] 0.722 | S. cerevisiae deletion strains, locus YPR135W, strain CTF4, active compounds read low 0.477 | S. cerevisiae strains, strain wild type, active compounds read low 0.904
inactive: [12] 0.911 | S. cerevisiae deletion strains, locus YKL190W, strain CNB1, active compounds read low 0.989 | S. cerevisiae deletion strains, locus YNL322C, strain KRE1, active compounds read low 0.949

Brc1ccc2[nH]c3c(c2c1)CCC3
active: S. cerevisiae deletion strains, locus YDL214C, strain PRR2, active compounds read low 0.69 | S. cerevisiae deletion strains, locus YER123W, strain YCK3, active compounds read low 0.609 | S. cerevisiae deletion strains, locus YER133W, strain GLC7, active compounds read low 0.668 | S. cerevisiae deletion strains, locus YFR019W, strain FAB1, active compounds read low 0.759 | S. cerevisiae deletion strains, locus YGR052W, strain FMP48, active compounds read low 0.595 | [13] 0.344 | S. cerevisiae deletion strains, locus YHR079C, strain IRE1, active compounds read low 0.151 | S. cerevisiae deletion strains, locus YHR082C, strain KSP1, active compounds read low 0.587 | S. cerevisiae deletion strains, locus YJL095W, strain BCK1, active compounds read low 0.467 | S. cerevisiae deletion strains, locus YKL048C, strain ELM1, active compounds read low 0.769 | S. cerevisiae deletion strains, locus YKL067W, strain YNK1, active compounds read low 0.723 | S. cerevisiae deletion strains, locus YLR113W, strain HOG1, active compounds read low 0.44 | S. cerevisiae deletion strains, locus YML070W, strain DAK1, active compounds read low 0.651 | S. cerevisiae deletion strains, locus YNL183C, strain NPR1, active compounds read low 0.519 | S. cerevisiae deletion strains, locus YOL136C, strain PFK27, active compounds read low 0.625 | S. cerevisiae deletion strains, locus YOR231W, strain MKK1, active compounds read low 0.56 | S. cerevisiae deletion strains, locus YPL031C, strain PHO85, active compounds read low 0.647 | S. cerevisiae deletion strains, locus YPL153C, strain RAD53, active compounds read low 0.653 | S. cerevisiae deletion strains, locus YPL204W, strain HRR25, active compounds read low 0.642 | S. cerevisiae deletion strains, locus YPL256C, strain CLN2, active compounds read low 0.472
inactive: S. cerevisiae deletion strains, locus YAR019C, strain CDC15, active compounds read low 0.954 | S. cerevisiae deletion strains, locus YBL105C, strain PKC1, active compounds read low 0.955 | S. cerevisiae deletion strains, locus YBR135W, strain CKS1, active compounds read low 0.934 | S. cerevisiae deletion strains, locus YBR136W, strain MEC1, active compounds read low 0.945 | S. cerevisiae deletion strains, locus YBR160W, strain CDC28, active compounds read low 0.949 | S. cerevisiae deletion strains, locus YDL017W, strain CDC7, active compounds read low 0.962 | S. cerevisiae deletion strains, locus YDL028C, strain MPS1, active compounds read low 0.937 | [11] 0.966 | S. cerevisiae deletion strains, locus YDL108W, strain KIN28, active compounds read low 0.932 | S. cerevisiae deletion strains, locus YDL132W, strain cdc53, active compounds read low 0.962 | S. cerevisiae deletion strains, locus YDR052C, strain DBF4, active compounds read low 0.975 | S. cerevisiae deletion strains, locus YDR054C, strain cdc34, active compounds read low 0.97 | S. cerevisiae deletion strains, locus YDR226W, strain ADK1, active compounds read low 0.96 | S. cerevisiae deletion strains, locus YDR477W, strain SNF1, active compounds read low 0.712 | S. cerevisiae deletion strains, locus YFL009W, strain cdc4, active compounds read low 0.946 | S. cerevisiae deletion strains, locus YFL029C, strain CAK1, active compounds read low 0.942 | S. cerevisiae deletion strains, locus YFR003C, strain YPI1, active compounds read low 0.952 | S. cerevisiae deletion strains, locus YFR028C, strain CDC14, active compounds read low 0.969 | S. cerevisiae deletion strains, locus YGR040W, strain KSS1, active compounds read low 0.716 | S. cerevisiae deletion strains, locus YGR092W, strain DBF2, active compounds read low 0.621 | S. cerevisiae deletion strains, locus YHR205W, strain SCH9, active compounds read low 0.666 | S. cerevisiae deletion strains, locus YIL147C, strain SLN1, active compounds read low 0.947 | S. cerevisiae deletion strains, locus YJL128C, strain PBS2, active compounds read low 0.915 | S. cerevisiae deletion strains, locus YJL157C, strain FAR1, active compounds read low 0.74 | S. cerevisiae deletion strains, locus YJR016C, strain ILV3, active compounds read low 0.946 | S. cerevisiae deletion strains, locus YJR066W, strain TOR1 (second series), active compounds read low 0.67 | S. cerevisiae deletion strains, locus YJR066W, strain TOR1, active compounds read low 0.541 | S. cerevisiae deletion strains, locus YKL101W, strain HSL1, active compounds read low 0.747 | S. cerevisiae deletion strains, locus YKL193C, strain SDS22, active compounds read low 0.937 | S. cerevisiae deletion strains, locus YKL203C, strain TOR2, active compounds read low 0.762 | S. cerevisiae deletion strains, locus YLR133W, strain CKI1, active compounds read low 0.805 | S. cerevisiae deletion strains, locus YLR403W, strain SFP1, active compounds read low 0.757 | S. cerevisiae deletion strains, locus YMR001C, strain CDC5, active compounds read low 0.94 | S. cerevisiae deletion strains, locus YMR205C, strain PFK2 (second series), active compounds read low 0.784 | S. cerevisiae deletion strains, locus YMR277W, strain FCP1, active compounds read low 0.948 | S. cerevisiae deletion strains, locus YNL006W, strain LST8, active compounds read low 0.938 | S. cerevisiae deletion strains, locus YNL020C, strain ARK1, active compounds read low 0.795 | S. cerevisiae deletion strains, locus YNL161W, strain CBK1, active compounds read low 0.942 | S. cerevisiae deletion strains, locus YNL207W, strain RIO2, active compounds read low 0.926 | S. cerevisiae deletion strains, locus YNL222W, strain SSU72, active compounds read low 0.936 | S. cerevisiae deletion strains, locus YNL307C, strain MCK1 (second series), active compounds read low 0.695 | S. cerevisiae deletion strains, locus YOL078W, strain AVO1, active compounds read low 0.942 | S. cerevisiae deletion strains, locus YOR061W, strain CKA2, active compounds read low 0.76 | S. cerevisiae deletion strains, locus YOR119C, strain RIO1, active compounds read low 0.729 | S. cerevisiae deletion strains, locus YOR329C, strain SCD5, active compounds read low 0.948 | S. cerevisiae deletion strains, locus YPL209C, strain IPL1, active compounds read low 0.938 | S. cerevisiae deletion strains, locus YPR025C, strain CCL1, active compounds read low 0.94 | S. cerevisiae deletion strains, locus YPR106W, strain ISR1, active compounds read low 0.94 | S. cerevisiae deletion strains, locus YPR111W, strain DBF20, active compounds read low 0.945 | S. cerevisiae deletion strains, strain NNK1, active compounds read low 0.926 | S. cerevisiae deletion strains, strain TSCII, active compounds read low 0.931

O=C1Cc2c([nH]c3ccc(Br)cc23)-c2ccccc2N1
inactive: [1] 0.964 | S. cerevisiae deletion strains, locus YCL061C, strain MRC1 (second series), active compounds read low 0.991 | [12] 0.989 | S. cerevisiae deletion strains, locus YDR363W, strain ESC2, active compounds read low 1.03 | [2] 1.01 | [3] 1.06 | [5] 0.984 | [6] 0.988 | [7] 0.998 | [8] 0.976 | [10] 0.985
